This excerpt belongs to a sample that is enriched for hits.
ROC1-CUL1 inh = blocks human RBX1-Cullin-1 di-ubiquitin formation | P62877+Q13616 | in vitro K48 di-Ub FRET, acceptor:donor ratio, 45 min | inhibition, % at 10 µM | hit rate 0.6% among 140,000 | AID 1347404; in the data active = inhibition above about 25%
Target sequence (P62877 whole entry, looked up): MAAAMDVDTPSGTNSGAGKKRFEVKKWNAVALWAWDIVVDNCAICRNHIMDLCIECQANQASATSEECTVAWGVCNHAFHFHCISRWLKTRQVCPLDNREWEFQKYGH
Target sequence (Q13616 whole entry, looked up): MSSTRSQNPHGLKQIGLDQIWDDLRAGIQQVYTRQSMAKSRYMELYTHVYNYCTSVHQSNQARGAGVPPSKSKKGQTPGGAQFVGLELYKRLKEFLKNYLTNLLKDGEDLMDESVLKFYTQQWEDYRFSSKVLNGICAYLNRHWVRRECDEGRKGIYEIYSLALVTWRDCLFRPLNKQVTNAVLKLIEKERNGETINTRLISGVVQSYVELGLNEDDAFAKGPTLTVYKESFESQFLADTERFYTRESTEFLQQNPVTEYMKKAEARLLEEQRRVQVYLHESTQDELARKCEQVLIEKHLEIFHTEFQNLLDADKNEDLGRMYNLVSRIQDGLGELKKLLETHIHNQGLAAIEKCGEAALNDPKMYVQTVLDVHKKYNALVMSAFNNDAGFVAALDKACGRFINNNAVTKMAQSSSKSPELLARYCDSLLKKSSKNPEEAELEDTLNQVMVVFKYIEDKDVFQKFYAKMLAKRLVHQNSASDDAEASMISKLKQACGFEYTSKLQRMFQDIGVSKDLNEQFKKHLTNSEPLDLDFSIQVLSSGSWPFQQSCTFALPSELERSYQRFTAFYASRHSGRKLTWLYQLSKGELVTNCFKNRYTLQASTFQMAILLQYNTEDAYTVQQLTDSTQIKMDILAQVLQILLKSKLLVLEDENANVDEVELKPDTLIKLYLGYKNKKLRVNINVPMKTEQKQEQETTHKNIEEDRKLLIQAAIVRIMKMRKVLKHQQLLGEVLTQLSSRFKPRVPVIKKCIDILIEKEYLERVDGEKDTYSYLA
* marks the source's active call; other numbers are inactive results.

SMILES | ROC1-CUL1 inh
O=C1c2cccc3cccc(c23)C(=O)C1Sc1ccccc1 | 99*
O=C1NC(=Nc2cc(Cl)cc(Cl)c2)S/C1=C\c1ccco1 | 28*
C[n+]1c2ccccc2n2nc3c(cc21)c1cccnc1c1ncccc31 | -4
CN(C)c1ccc(/C=C2\CCC(C3=CCCC3)=C2N2CCOCC2)cc1 | 5
Oc1ccc(NCc2cc(Cl)ccc2OCc2ccccc2F)cc1 | 30*
CC1(N2CCOCC2)C(=O)c2ccccc2C1=O | 0
CC(=O)Nc1ccc(N2N=C(C)CC2=O)cc1 | 28*
COCCN(C)C(=O)CC1C(=O)NCCN1Cc1ccc(F)cc1Cl (stereo unspecified) | 6
Cc1cc(O)ccc1NC(=O)COc1cccc2ccccc12 | 3
O=c1ccccc2c(/C=C/c3ccc(Cl)cc3Cl)nn(-c3ccccc3)c12 | 26*
Fc1cccc(-c2nnc(-c3cccnc3)o2)c1 | 1
CCOC(=O)c1c(C)sc(-c2c(-c3ccc(OC)c(F)c3)[nH]c3c2c(=O)[nH]c(=O)n3C)c1O | 32*
CCOC(=O)c1c(C)sc(-c2c(-c3ccccc3)[nH]c3[nH]c(=O)[nH]c(=O)c23)c1O | -1
C=CCN1C(=O)NC(=O)/C(=C\c2cc(Br)ccc2OCc2ccc(Cl)cc2Cl)C1=O | 101*
O=C(NCCC1=CCCCC1)c1ccccc1Cl | 1
O=c1[nH]nnc2c1sc1nc3c(c(-c4ccco4)c12)CCc1ccccc1-3 | 67*
COC(=O)C(C)N1C(=O)S/C(=C/c2cc(OC)c(O)c(OC)c2)C1=O (stereo unspecified) | 7
COc1cc(C)c(C(C)C)cc1S(=O)(=O)NC(C)C | 0
CCSC(=S)NC(C(=O)O)c1ccccc1 (stereo unspecified) | 1
COc1ccc(CN2CC[C@@H](N3CCC(O)CC3)[C@H](O)C2)c(F)c1 | 7
Cc1ccc(C)c(-c2csc(NC(=O)c3ccnn3C)c2C#N)c1 | -4
O=C1NN(c2ccc(F)cc2)C(=O)/C1=C/c1ccccc1 | 5
CC(C)NC(=O)c1sc2nc(-c3cccs3)cc(-c3ccc(Cl)cc3)c2c1N | -2
O=c1[nH]nnc2c1sc1nc3c(c(-c4ccc(Cl)cc4)c12)CCCC3 | 3
COC(=O)c1ccccc1NC(=O)c1nc(-c2ccccc2)n(-c2ccc(C)cc2)n1 | 0
SMILES | ROC1-CUL1 inh
Cc1ccc(CC2=NC(=O)N(Cc3ccc(Cl)cc3)C2=O)o1 | 1
Cc1cccc2c(C(=O)O)cc(-c3cc4ccccc4o3)nc12 | 4
CCCN1CCN(CCCNC(=O)c2ccc3c(c2)sc2nc(-c4ccc(OCC)cc4)cn23)CC1 | -62
CCCCOc1ccc(/C=C2/C(=O)N(c3cccc(Cl)c3C)N=C2C)cc1OC | 17
Clc1ccc(-c2nnc(-c3ccco3)nc2N2CCCC2)cc1 | -3
Cc1ccc(NC(=O)c2c(N)sc3c2CCC3)cc1 | -3
O=C1Nc2ccccc2C(=O)C1Sc1ccccc1 (stereo unspecified) | 0
COCc1cc(C)nc2sc(C(=O)N(c3ccccc3)c3ccccc3)c(NC(=O)c3ccco3)c12 | -1
CCC(NC(=O)Nc1nnc(-c2ccccc2C)s1)c1cnn(C)c1 (stereo unspecified) | -4
O=C1OC(c2ccccc2)=N/C1=C/c1cccc(OC(=O)c2cccs2)c1 | -2
CCOc1cc(/C=C2\C(=O)NN(c3ccc(C)c(C)c3)C2=O)cc(I)c1O | 0
Cc1cc(C)n(-c2nc(N/N=C/c3ccccc3OCc3ccccc3)nc(Nc3ccc(Cl)cc3)n2)n1 | -3
CC1(C)OC(=O)C(C=NCc2ccccc2)C(=O)O1 | -1
COC(=O)CCC(=O)N1CCCC(C(=O)c2ccc3ccccc3c2)C1 (stereo unspecified) | 0
c1ccc2c(c1)c(N1CCOCC1)nn1nnnc21 | 4
NC(=O)c1c(NC(=O)c2cccc(Cn3cc(Br)cn3)c2)sc2c1CCCCCC2 | -7
Cc1ccc(-c2cc(C(=O)Nc3ccccc3C(N)=O)c3ccccc3n2)o1 | 1
N=C1S/C(=C\c2ccc(-c3ccccc3C(=O)O)o2)C(=O)N1c1ccc(Cl)cc1Cl | 100*
CN(Cc1cnccn1)C(=O)Nc1nnc(C(F)(F)F)s1 | -8
COc1ccc2ccc3c4ccccc4c(OC)cc3c2c1 | 1
CCOc1cc(/C=C2\C(=O)NC(=O)N(c3ccc(C45CC6CC(CC(C6)C4)C5)cc3)C2=O)c(Br)cc1O | 91*
Cc1cc(Cl)ccc1OCCCCCN1CCNCC1 | -4
CN(C)/C=C1/N=C2C=C(c3ccccc3)c3cc(Cl)ccc3N2C1=O | 0
O=C(COc1ccc(Cl)cc1Cl)Oc1ccc2ccccc2c1 | 2
CNC(=S)Nc1ccc(C)cc1 | 4
SMILES | ROC1-CUL1 inh
COc1ccc(S(=O)(=O)N(CC(=O)Nc2ccc3c(c2)OCO3)c2ccc(Cl)cc2)cc1 | 4
Cc1c2c(c(=O)n(-c3ccccc3)c1-c1ccccc1)C(=O)C(I)C(=O)O2 (stereo unspecified) | -4
Oc1ccc(NCc2ccc(Br)cc2)cc1 | 76*
O=C(N/N=C1\CCCc2c1[nH]c1ccccc21)C(O)(c1ccccc1)c1ccccc1 | 5
CN(c1ccccc1)c1ccc(/C=C2\C(=O)NN(c3ccccc3)C2=O)cc1 | 31*
COc1cc(C)ccc1OCc1nc(C(=O)N2CCCCCC2)co1 | 4
CSCC(=O)N1CCCC(N2CCN(c3ccccc3)CC2)C1 (stereo unspecified) | 3
CN(Cc1ccn[nH]1)C(=O)c1ccccc1OC1CCN(C(=O)c2cccnc2)CC1 | 6
CCCC(CCC)C(=O)Nc1ccc2c(c1)C(=O)N(CCC(=O)O)C2=O | -4
CCC(=O)N1c2ccccc2C(C)(c2ccccc2)CC1(C)C (stereo unspecified) | 3
CC1=NN(c2ccc(C)cc2)C(O)C1 (stereo unspecified) | 75*
COc1ccccc1NC(=O)COc1cccc2ccccc12 | 0
O=C1N(c2ccccc2)N=C(c2ccccc2)C1(Br)Br | 60*
O=c1[nH]n(-c2cccc(F)c2)c(O)c1C=C1C=Nc2ccccc21 | 2
COc1ccccc1/C=C1/SC(=S)N(CCCCCC(=O)O)C1=O | 15
Nc1nc(N)c2c(F)cccc2n1 | 13
CSc1nc(SCc2ccccc2Cl)nc(N)c1C#N | 0
CN(C)CCCN1C(=O)C(=O)C(C(=O)c2ccccc2)C1c1ccccn1 (stereo unspecified) | -4
Cc1cc(OCCOc2ccc(Cl)cc2/C=C2\C(=O)NN(c3ccccc3)C2=O)ccc1Cl | 49*
COc1ccc(Cn2nnc3c2C(=O)c2nnn(Cc4ccc(OC)cc4)c2C3=O)cc1 | 45*
O=S(=O)(Cc1ccccc1)Nc1ccc2ccccc2c1 | 17
CCN=C1CC=CC=C(C(=O)/C=C/c2ccccc2Cl)C1=O | 3
COc1ccccc1C1C2=C(N=c3s/c(=C\c4ccccc4O)c(=O)n31)c1ccccc1CC2 (stereo unspecified) | -7
NC(=O)c1ccc[n+](CC(=O)C23CC4CC(CC(C4)C2)C3)c1 | -2
CC(C)C(=O)N1CCN(c2c(Cl)cccc2NC(=O)c2cccs2)CC1 | 13
SMILES | ROC1-CUL1 inh
CC(C)(C)c1ccc(S(=O)(=O)Nc2ccc(Cl)cc2Cl)cc1 | -2
CC1CC1C(=O)N1CCN(S(=O)(=O)c2cccs2)CC1 (stereo unspecified) | 2
O=C1C(=O)N(c2nnc(SCc3ccc(F)cc3)s2)C(c2cccc(Oc3ccccc3)c2)C1C(=O)c1cc2ccccc2o1 (stereo unspecified) | 41*
COc1cc(C(=O)N2CCCC2)cc(OC)c1OCc1ccccc1 | 0
CSc1ccccc1C(=O)N1CCCC(CO)(Cc2ccccc2)C1 (stereo unspecified) | 4
Cc1cccc(OCC(=O)NC(C)C(=O)N/N=C/c2ccc(OCc3c(C)cc(C)cc3C)cc2)c1 (stereo unspecified) | 12

Screens: PubChem, Pan Lab, Icahn School of Medicine at Mount Sinai
